From publication PMC4336329 (PLoS ONE, 2015)
About 14,000 (4.5%) of roughly 310,000 compounds showed an effect of 50% or more. The effect is printed as a negative number. Shown is part of a subset that was picked to be rich in strong results.

What follows are molecules tested against human ether-à-go-go-related gene (hERG) potassium channel (human, UniProt Q12809) (assay: primary screen, population patch clamp on CHO cells stably expressing hERG; higher = less effect of the substance).
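Further: peak tail current of the secondary pulse compared with the same well before compound.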

Chain of human ether-à-go-go-related gene (hERG) potassium channel (Q12809 whole entry, looked up): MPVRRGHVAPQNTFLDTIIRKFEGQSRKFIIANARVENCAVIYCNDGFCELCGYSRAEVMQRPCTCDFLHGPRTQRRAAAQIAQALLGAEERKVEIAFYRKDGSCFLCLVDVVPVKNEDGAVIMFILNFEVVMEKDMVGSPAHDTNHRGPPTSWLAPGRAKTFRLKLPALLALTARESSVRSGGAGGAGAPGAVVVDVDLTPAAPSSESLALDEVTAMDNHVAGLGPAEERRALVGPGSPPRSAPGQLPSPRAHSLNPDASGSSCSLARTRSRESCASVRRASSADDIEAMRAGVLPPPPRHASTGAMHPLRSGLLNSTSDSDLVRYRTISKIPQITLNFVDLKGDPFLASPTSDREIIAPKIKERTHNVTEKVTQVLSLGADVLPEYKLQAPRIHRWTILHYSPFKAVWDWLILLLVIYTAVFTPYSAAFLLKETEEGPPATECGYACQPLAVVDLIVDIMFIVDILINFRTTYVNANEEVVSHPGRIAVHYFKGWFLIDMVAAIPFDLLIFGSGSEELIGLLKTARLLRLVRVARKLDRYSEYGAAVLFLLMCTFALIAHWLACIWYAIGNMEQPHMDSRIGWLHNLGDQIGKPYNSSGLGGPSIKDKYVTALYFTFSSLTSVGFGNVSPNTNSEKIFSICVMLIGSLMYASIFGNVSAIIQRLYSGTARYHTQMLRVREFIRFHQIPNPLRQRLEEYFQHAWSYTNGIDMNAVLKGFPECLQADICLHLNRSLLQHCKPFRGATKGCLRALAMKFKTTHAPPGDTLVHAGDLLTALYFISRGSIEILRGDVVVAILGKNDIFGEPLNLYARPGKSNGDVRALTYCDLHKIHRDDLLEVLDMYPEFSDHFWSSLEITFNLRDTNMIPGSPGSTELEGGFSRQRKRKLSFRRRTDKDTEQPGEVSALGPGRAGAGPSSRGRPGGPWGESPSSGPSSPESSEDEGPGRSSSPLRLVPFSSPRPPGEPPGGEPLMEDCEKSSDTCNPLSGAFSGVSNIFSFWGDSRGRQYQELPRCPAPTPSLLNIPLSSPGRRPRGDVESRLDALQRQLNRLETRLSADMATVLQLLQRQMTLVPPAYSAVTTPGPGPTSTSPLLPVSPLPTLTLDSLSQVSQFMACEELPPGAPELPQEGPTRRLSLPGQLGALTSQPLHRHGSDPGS

Row | SMILES | hERG current change (%, negative = inhibition) at 10uM [%]
1 | Cc1ccc(NC(=S)N(CCN2CCCCC2)Cc2ccco2)cc1C | -80.3
2 | Cc1ccc(NC(=O)C2CSC3(C)CCC(=O)N23)cc1S(=O)(=O)N1CCCCCC1 (stereo not drawn) | -55.4
3 | CCC(=O)Nc1ccc(NC(=O)c2cccc3c(Br)cccc23)cc1 | 3.96
4 | CC(C)c1ccc(N(C(=O)c2ccc3c(c2)OCO3)C2C=CS(=O)(=O)C2)cc1 (stereo not drawn) | -66.2
5 | COc1ccc(S(=O)(=O)N2CCOC2CNC(=O)C(=O)NCc2ccc3c(c2)OCO3)cc1 (stereo not drawn) | -25.6
6 | CSCC(=O)N1CCC(n2nccc2NC(=O)CCCc2ccccc2)CC1 | -17.6
7 | COc1ccc(C2CC(=O)C=C(NCCC(C)C)C2)cc1 (stereo not drawn) | -73.2
8 | O=C(OCCN(CCOC(=O)c1ccncc1)S(=O)(=O)c1cccs1)c1ccncc1 | -77.3
9 | COc1cc(O)c(C(CC(=O)N2CCCC2)c2ccc3c(c2)OCO3)c(OC)c1 (stereo not drawn) | 6.4
10 | COc1ccc(CCNC(=S)NC2CCN(Cc3ccccc3)CC2)cc1OC | -39.1
11 | CCCCCc1nc2ccccc2c(=O)n1-c1ccccc1[N+](=O)[O-] | -24.5
12 | CSCC[C@H](NC(=O)Nc1cccc(C(F)(F)F)c1)C(=O)O | -0.0702
13 | CC(C(=O)N(C)CC(=O)Nc1ccccc1C(F)(F)F)N1C(=O)c2ccccc2C1=O (stereo not drawn) | -10.7
14 | CCn1c(=O)c(C(=O)CN2CCc3ccccc32)c(N)n(Cc2ccccc2)c1=O | 19
15 | COC(=O)c1cn(C)c2ccc(S(=O)(=O)N3CC(C)CC(C)C3)cc2c1=O (stereo not drawn) | -5.76
16 | O=C1N(C2CCCC2)C[C@@H]2C[C@@H](c3cccn3-c3nccs3)N3CCC[C@@]123 | -66.6
17 | COc1ccc(-c2nc(CS(=O)CC(=O)NC3CCCC3)c(C)o2)cc1 (stereo not drawn) | -16.4
18 | Cc1nn(-c2ccccc2)c(C)c1C(=O)NCc1ccc(S(N)(=O)=O)cc1 | 20.1
19 | CCN(CC)CCN(Cc1cc2ccc(C)c(C)c2[nH]c1=O)C(=S)NCc1ccco1 | -51.4
20 | CCOC(=O)c1[nH]c2ccc(Br)cc2c1NC(=O)CCN1CCC(C)CC1 | -69.1
21 | COc1ccccc1CCNC(=O)C(=O)NCC1OCCN1S(=O)(=O)c1ccc(Br)cc1 (stereo not drawn) | -25.6
22 | COC(=O)NNC(=O)c1ccc(Cl)cc1Cl | 19.8
23 | CSc1ccc(/C=C(/NC(=O)c2ccccc2)C(=O)N2CCN(C)CC2)cc1 | -75.9
24 | COc1ccc(OC)c(CNC(=O)CCn2c(=O)c3cccn3c3ccc(F)cc32)c1 | -62.2

Row | SMILES | hERG current change (%, negative = inhibition) at 10uM [%]
25 | O=C(c1ccc(F)cc1)N1CCCC(c2nc(-c3ccncc3)no2)C1 (stereo not drawn) | -65.6
26 | S=c1[nH]c2ccc(Cl)cc2s1 | 21.1
27 | COC(=O)C1C2C=CC3(CN(c4cccc(Cl)c4)C(=O)C13)O2 (stereo not drawn) | 2.49
28 | CCOC(=O)C1=C(c2ccccc2)N=C2SCC(=O)N2C1c1ccc(OCC)c(OCC)c1 (stereo not drawn) | 6.45
29 | CCN(CC(=O)NCc1ccc(Cl)cc1)C(=O)c1cc(S(=O)(=O)NCc2ccccc2)ccc1C | -25.6
30 | O=C(O)c1ccc(N/N=C/c2cccc(C(F)(F)F)c2)cc1 | 27.3
31 | Cc1cc([N+](=O)[O-])nn1CCCC(=O)NCc1ccc(F)cc1 | -0.962
32 | O=C(CSCc1cccc(F)c1)N1CCN(c2ccccc2)CC1 | -19.2
33 | O=[N+]([O-])c1cc(N=Nc2ccc3ccccc3c2)ccc1O | 12.8
34 | Cc1cc(C)n(CCCNC(=O)Cn2nnnc2CN2C[C@@H](C)O[C@@H](C)C2)n1 | 6.72
35 | Fc1cccc(-c2cc3nc4c(c(NCc5ccco5)n3n2)CCCC4)c1 | -33.2
36 | CCN(Cc1nc2ccccc2c(=O)[nH]1)Cc1cc(=O)oc2cc(OC)ccc12 | -51.1
37 | Cc1cc(/C=C2\Cc3ccccc3C2=O)c(C)n1-c1ccccc1 | 1.62
38 | CN(c1ccccc1)S(=O)(=O)c1cccc(NC(=O)COC(=O)C2CCCCC2)c1 | 13.7
39 | Cc1cc(OC(C)C(=O)Nc2cccnc2)ccc1Cl (stereo not drawn) | 2.05
40 | CCN1/C(=C/c2ccc3cc(C)ccc3[n+]2CC)Sc2ccccc21.[I-] | -90.6
41 | CNCCc1c[nH]c2ccc(O)cc12.O=C(O)C(=O)O | 17.7
42 | CCCc1ccc2oc(C(=O)N3CCC(COC)C3)c(C)c2c1 (stereo not drawn) | -38.4
43 | COc1ccc(CSc2nc(N3CCOCC3)c3c(c2C#N)CC(C)(C)OC3)cc1 | -14.5
44 | Cc1ccc(C(C(=O)NCc2ccccc2)N(C(=O)c2csnn2)c2cccc3ccccc23)o1 (stereo not drawn) | -13.2
45 | CCCC(=O)c1ccc(N2CCN(C(=O)c3ccccc3Br)CC2)c(F)c1 | -23.7
46 | O=C(c1ccc(Cl)c([N+](=O)[O-])c1)N1CCN(C(=O)c2ccco2)CC1 | -41.6
47 | O=C1C2ON(c3ccccc3)C(c3cccnc3)C2C(=O)N1c1ccc(Cl)c(Cl)c1 (stereo not drawn) | 10.5
48 | Cn1cnnc1SCC(=O)NCCC(c1ccccc1)c1ccccc1 | 7.79

Row | SMILES | hERG current change (%, negative = inhibition) at 10uM [%]
49 | COC(=O)c1[nH]c2ccc(Cl)cc2c1NC(=O)CN1CCC(C(N)=O)CC1 | -2.26
50 | O=C(c1ccc(Cn2c(=O)[nH]c3ccccc3c2=O)cc1)N1CCN(c2ccc(F)cc2)CC1 | -15.5
51 | CC1CCCCN1C(=O)c1cc2nc(-c3ccccc3)cc(-c3ccccc3)n2n1 (stereo not drawn) | -14.5
52 | CCOCCn1c(COc2ccccc2)nc2ccccc21 | -33.6
53 | CCCCN(C)CCC(=O)Nc1ccc(C)cc1.Cl | -14.8
54 | O=C(CSc1nc2ccccc2c(=O)n1CCC(=O)N1CCCCC1)NCc1ccccc1 | -70.4
55 | Cc1ccc(S(=O)(=O)CCC(=O)N2CCN(c3ccc([N+](=O)[O-])cc3)CC2)cc1 | -70.8
56 | N#CCC(=O)Nc1ncn(Cc2ccccc2Cl)n1 | 15.4
57 | C/C(CC(=O)Nc1cc(C)ccn1)=N\NC(=O)C(=O)NC(C)C | 12.5
58 | CSCCC(=O)N1CCCC(N2CCN(c3cccc(C(F)(F)F)c3)CC2)C1 (stereo not drawn) | -40.4
59 | Cc1cc(C)c2c(c1)c(C)cc1nnc(SCC(=O)NCc3ccco3)n12 | -8.05
60 | COc1ccc(C(=O)NCc2nnc(SCC(=O)N3CCCCC3)o2)cc1 | 29.8
61 | O=C(Cn1c(N2CCN(C/C=C/c3ccccc3)CC2)nc2ccccc21)c1ccccc1 | -51.2
62 | COc1cccc(NC(=O)C(=O)NCC(c2ccco2)N2CCc3ccccc3C2)c1 (stereo not drawn) | -9.29
63 | CNC(=S)N(CCc1cccc(C)c1)Cc1cc2cc(OC)c(OC)cc2[nH]c1=O | -16.7
64 | CCC/C(=N\NC(=O)C1CC1)c1ccccc1 | -2.21
65 | COc1ccc(-c2cc3c(=O)n(CC(=O)NCCCN4CCN(Cc5ccccc5)CC4)ncn3n2)cc1 | -54.8
66 | O=C(CCCCn1c(=O)c2ccccc2n(Cc2ccccc2F)c1=O)NC1CCN(Cc2ccccc2)CC1 | -9.04
67 | CCO[C@H]1OC(C(=O)N2CCN(Cc3ccccc3)CC2)=C[C@@H](c2cn(C(C)=O)c3ccccc23)[C@@H]1CCCO | -54
68 | Cc1cc(C)n(CC(=O)N2CCCC(N3CCN(c4ccc(F)cc4)CC3)C2)n1 (stereo not drawn) | -18.1
69 | CCOC(=O)C1CCN(c2ccc([N+](=O)[O-])c(C(C)=O)c2)CC1 | -11.8
70 | O=C(CSc1nnc(-c2cccs2)o1)N1CCc2ccccc21 | -10.5
71 | O=C(c1ccco1)N(Cc1ccc(Cl)cc1)C1CCS(=O)(=O)C1 (stereo not drawn) | -11.6
72 | O=C(c1cc(F)ccc1F)N1CCC(N2CCC(C(=O)N3CCCC3)CC2)CC1 | 6.92

Row | SMILES | hERG current change (%, negative = inhibition) at 10uM [%]
73 | COc1ccc(N2CCN(C(=O)c3cc4c(C)nc5ccccc5c4o3)CC2)cc1 | -47
74 | Cc1cc(C)n(-c2cc(N3CCN(C(=O)c4cccc(Br)c4)CC3)ccc2[N+](=O)[O-])n1 | -67.6
75 | O=C(C1CCC1)N1CCC(O)(c2cccc(F)c2)CC1 | 14.6
76 | COc1cc(C)c(CNCCc2c[nH]c3ccccc23)cc1C.O=C(O)C(=O)O | -36.9
77 | CC(C)c1ccc(N(C(=O)c2ccco2)C(C(=O)NC2CCCC2)c2cccnc2)cc1 (stereo not drawn) | -25.3
78 | CCOc1ccc(Nc2nc(N)c([N+](=O)[O-])c(N3CCN(C)CC3)n2)cc1 | -48.3
79 | C=CCNC(=O)/C(=C\c1ccc2c(c1)OCO2)NC(=O)c1ccc(Br)cc1 | -30
80 | Cc1c(NC(=O)COC(=O)c2cc3c4ccccc4n(C)c3s2)c(=O)n(-c2ccccc2)n1C | -11.8
81 | CC(C)CN1CCC(=O)N([C@H](CSc2ccccc2)Cc2ccccc2)CC1 | -67.9
82 | COc1ccc(CN(C)C(=S)Nc2ccc(Cl)cc2)cc1 | -20.7
83 | CCN(CC)CCCNC(=O)c1cn(C)c2ccc(S(=O)(=O)N(C)C3CCCCC3)cc2c1=O | -24.8
84 | COc1cc(-c2nc(=S)[nH][nH]2)cc(OC)c1OC | 5.94
85 | O=C(CNS(=O)(=O)c1ccccc1)NCC(=O)OCc1ccc(Br)cc1 | -6.92
86 | Cc1ccc(S(=O)(=O)N2[C@@H](c3cccc(Cl)c3)C(C(=O)O)=CC[C@H]2c2cccs2)cc1 | 13.7
87 | COc1ccc(C(=O)NCCCNC(=O)c2ccccn2)cc1 | 10.8
88 | COc1ccc2[nH]cc(CCCN3C(=O)c4ccccc4C3=O)c2c1 | -4.87
89 | CC(=O)N1CCN(c2ccccc2NC(=O)c2ccc(-c3cccc([N+](=O)[O-])c3)o2)CC1 | -75.4
90 | O=C(CSc1nc(CCC2CCCC2)nc2ccccc12)NCc1ccc2c(c1)OCO2 | 15
91 | CN1CCC(=O)N([C@H](CC#N)c2ccccc2)CC1 | 16.2
92 | O=C(OCC(=O)c1ccc[nH]1)c1ccc(Cl)nc1 | -5.61
93 | C=CCn1c(NCc2ccc(OC)cc2)nc2ccccc21 | -17.2
